GPR151 activ – activators of human GPR151. activation, % at 11.2 µM. Q8TDV0. PathHunter beta-arrestin GPR151 cells, luminescence. 1% of 650,000 active; in the data active = activation above about 4.9%
Target sequence (Q8TDV0 whole entry, looked up): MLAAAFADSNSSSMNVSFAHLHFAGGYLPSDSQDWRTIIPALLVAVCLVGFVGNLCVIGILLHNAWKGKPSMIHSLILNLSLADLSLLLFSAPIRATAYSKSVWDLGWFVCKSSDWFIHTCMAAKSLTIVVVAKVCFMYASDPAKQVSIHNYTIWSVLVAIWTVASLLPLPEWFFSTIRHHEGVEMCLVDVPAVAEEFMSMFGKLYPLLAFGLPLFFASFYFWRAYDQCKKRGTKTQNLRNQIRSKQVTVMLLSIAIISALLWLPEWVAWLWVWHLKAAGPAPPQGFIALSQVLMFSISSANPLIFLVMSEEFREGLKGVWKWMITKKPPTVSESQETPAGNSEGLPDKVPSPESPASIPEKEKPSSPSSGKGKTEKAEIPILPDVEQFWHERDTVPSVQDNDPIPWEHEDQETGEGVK
FBW7 activator – human FBW7 E3 ligase activation, primary screen. 0.13% of 650,000 active. Q969H0. normalized activity (activation), % at 26.1 µM. AlphaScreen FBW7–phospho-cyclin E peptide binding, activator screen; in the data active = normalized activity above about 1.9%;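 note: purified mutant Fbw7 with reduced substrate affinity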
TEAD-YAP block – TEAD-YAP interaction inhibition | HEK-TIYL cells, TEAD-Gal4/YAP UAS-luciferase luminescence | inhibition, % at 9.12 µM | 1.4% of 640,000 active | AID 1259422; in the data active = inhibition above about 32%
MITF inh – blocks human microphthalmia-associated transcription factor | AlphaScreen MITF homodimerization, bead proximity signal | inhibition, % at 2.6 µM | 0.91% of 650,000 active | AID 1259374; in the data active = inhibition above about 50%
Hits are given with their value; n = inactive. Only some compounds are listed: those with a hit (about 3.5% of all), similar ones and a draw of the others.

SMILES | GPR151 activ | FBW7 activator | TEAD-YAP block | MITF inh
COCCCNc1ncnc2ccc(Br)cc12 | n | n | n | n
Cc1cc(Cl)ccc1Nc1nc(NCCO)nc2c1cnn2C | n | n | n | n
Cc1ccc2nc(-c3ccccc3Cl)cn2c1 | n | n | 93 | n
O=C(C1CC1)N1CCc2ccc(NS(=O)(=O)c3ccc4c(c3)OCCO4)cc21 | n | n | 48.1 | n
Oc1c(Cl)cc(Cl)c2cccnc12 | n | n | n | n
O=C(CCCCn1c(=O)[nH]c2ccsc2c1=O)NC1CCN(Cc2ccccc2)CC1 | n | n | n | n
CCCOCCOC(=O)c1[nH]c2c(c1C)C(=O)CC(c1cc(OC)ccc1OC)C2 (stereo not drawn) | n | n | 47.2 | n
Cc1cccc(N2CCN(C(c3ccncc3)c3nnnn3C(C)(C)C)CC2)c1C (stereo not drawn) | n | n | 62 | n
CC(=O)C1=C(C)NC(=O)C1(NC(=O)c1cccc([N+](=O)[O-])c1)C(F)(F)F (stereo not drawn) | n | n | n | n
Cc1cc(C)nc(/N=C(\N)Nc2ccccc2-c2ccccc2)n1 | n | n | 43 | n
CCOc1ccc(CSC2=NCCN2)cc1[N+](=O)[O-] | n | n | n | n
COc1ccc(NC2=CC(=O)CC(c3ccccc3)C2)c(OC)c1 (stereo not drawn) | n | n | 48 | n
CCOC(=O)CC(N)c1ccc(OC(C)C)cc1 (stereo not drawn) | n | n | n | n
C=CCOc1cccc(/C=C2\C(=O)N(CCc3ccc(OC)c(OC)c3)C(C)=C2C(=O)OC)c1 | n | n | n | 61
O=C(NC1CCCC1)c1ccc(Sc2ccc(F)cc2)c([N+](=O)[O-])c1 | n | n | n | n
O=C(NCCc1ccccc1)c1nnc(-c2cccnc2)o1 | n | n | n | n
Cc1ccc(N2C(=O)CSC2c2cccc([N+](=O)[O-])c2)cc1F (stereo not drawn) | n | n | 33.6 | n
O=C(C1CC12CCN(Cc1ccco1)CC2)N1CCN(Cc2ccccc2)CC1 (stereo not drawn) | n | n | n | n
Cc1ccc(SC(C)C(=O)Nc2ccncc2)cc1 (stereo not drawn) | n | n | n | n
COc1ccc(C2=CC(c3cccc(C)c3)n3ncnc3N2)cc1 (stereo not drawn) | n | n | 46 | n
CC(C)CSc1cc([N+](=O)[O-])cc2c1c(C1OCCO1)nn2-c1ccccc1 | n | n | n | n
O=C(N1CCCCCC1)N1c2ccccc2C=Cc2ccccc21 | n | n | 36 | n
CN(C)/C=C/C=C/C=C1\CCC/C(=C\C=C\N(C)C)C1=O | n | n | n | 78
COc1ccc(C(=O)Nc2ccc(NC(=O)c3ccccn3)cn2)cc1 | n | n | n | n
O=C(Cc1n[nH]c(=O)c2ccccc12)N1CC[C@@H](c2ccccc2)[C@H](O)C1 | n | n | n | n
SMILES | GPR151 activ | FBW7 activator | TEAD-YAP block | MITF inh
O=C(c1ccccc1F)N1CCCC(c2nc(N3CCOCC3)ncc2-c2ccncc2)C1 (stereo not drawn) | n | n | 56.4 | n
CCC1=Nc2cc(C(=O)NCCCN3CCOCC3)ccc2Sc2ccccc21 | n | n | n | n
Cc1c(C(=O)O)[nH]c2c1C(=O)CC(c1ccccc1Cl)C2 (stereo not drawn) | n | n | n | n
FC(F)(F)c1cnc(Nc2ccccn2)cc1Nc1ccccn1 | n | n | 54 | n
CCC(CC)C(=O)Nc1ccc(S(=O)(=O)N2CCC(c3nc4ccccc4[nH]3)CC2)cc1 | n | n | n | n
Cc1[nH]n(-c2ccccc2)c(=O)c1/C=N/NC(=O)C1COc2ccccc2O1 (stereo not drawn) | n | n | 36 | n
CCOc1cccc(OCCCNC(C)CC)c1 (stereo not drawn) | n | n | n | n
O=C(Nc1nc(-c2ccccn2)cs1)C1CC1 | n | n | n | n
Cc1ccc(NSc2ccccc2[N+](=O)[O-])cc1 | n | n | 56.3 | n
CN(c1ccccc1)S(=O)(=O)c1ccc2c(c1)oc(=O)n2C | n | n | 56 | n
CC(O)c1ccc(N2Cc3ccccc3C2=O)cc1 (stereo not drawn) | n | n | 55.9 | n
CS(=O)(=O)c1cnc(-c2ccncc2)nc1-c1ccc(C(F)(F)F)cc1 | n | n | n | n
Nc1c(C(=O)Nc2nccs2)sc2nc3c(cc12)CCCC3 | n | n | 77 | n
O=C(NCc1ccco1)c1ccc2c3c(cccc13)CC2 | n | n | n | n
O=c1c(=NNc2nn[nH]n2)c(=O)c2ccccc12 | n | n | 97.7 | n
COc1ccc(-c2cc3nc4c(c(NCc5cccnc5)n3n2)CCC4)cc1OC | n | n | 36 | n
CN(c1ncnc(N)c1[N+](=O)[O-])C1CCS(=O)(=O)C1 (stereo not drawn) | n | n | n | n
Cc1cc(NC(=O)C(C)NCc2ccc(F)cc2)no1 (stereo not drawn) | n | n | n | n
O=C(Nc1ccc(F)cc1)/C(Cl)=C/c1ccccc1 | n | n | n | n
CSc1nc2c(c(=O)[nH]c(=O)n2C)n1CCSc1nc2ccccc2s1 | n | n | 37 | n
COc1ccc(C=C2C(=O)c3ccccc3C2=O)c(C)c1 | n | n | n | n
Cc1ccc(NC(=O)N(Cc2cc3cc4c(cc3[nH]c2=O)OCCO4)CC2CCCO2)cc1 (stereo not drawn) | n | n | 54.7 | n
COC(=O)CN(C)C(=O)CCc1nnc(Cc2cccc(C(F)(F)F)c2)o1 | n | n | n | n
Cc1cnc(Nc2ccc3ncccc3c2)nc1Nc1ccc(N2CCOCC2)cc1 | n | n | 47 | n
C=CC[n+]1c(Nc2ccc(NC(C)=O)cc2)sc(C)c1-c1ccccc1 | n | n | 33 | n
SMILES | GPR151 activ | FBW7 activator | TEAD-YAP block | MITF inh
COc1ccc(-c2ccc(C(=O)NCc3cccnc3)s2)cc1 | n | n | n | n
Cc1ncn(-c2ccc(Nc3nccc(Nc4ccccc4-c4ccn[nH]4)n3)cc2)n1 | n | n | 64.0 | n
CN(C)C1(CNC(=O)C2=NN(C3CCS(=O)(=O)C3)C(=O)CC2)CCCCC1 (stereo not drawn) | n | n | n | n
O=C(O)c1c(-c2ccccc2)oc2ccc(O)cc12 | n | n | n | n
Nc1c(C(=O)Nc2ccccc2)sc2nc3c(cc12)CCC3 | n | n | n | n
CCC(C)NC(=O)C1=C(C)C(=O)OC12CCCCCC2 (stereo not drawn) | n | n | n | n
Cn1ncc([N+](=O)[O-])c1C(=O)Nc1ccc(Cl)cc1Cl | n | n | n | n
c1cn(-c2ccc(Nc3nc(NCCN4CCOCC4)c4ncn(C5CCCCC5)c4n3)cc2)cn1 | n | n | 47 | n
FC(F)(F)c1cccc(CNc2nc(-c3ccc(N4CCOCC4)nc3)nc3nc[nH]c23)c1 | n | 17.9 | n | n
Cc1ccccc1CNC(=O)CN(C)c1nnc(N2CCCC2=O)s1 | n | n | n | n
CC(=O)c1cccc(OCCCCOc2cccc(C(C)=O)c2)c1 | n | n | n | n
O=C(CCOc1ccccc1)N1CCC(N2CCC(C(=O)N3CCOCC3)CC2)CC1 | n | n | n | n

Compound activity: PubChem, The Scripps Research Institute Molecular Screening Center
